As a reminder, the inhibition is the change of the read-out against control, counted positive when it falls.

From PubChem BioAssay AID588726 (The Scripps Research Institute Molecular Screening Center, 2011) come the findings set out here.

Each structure is given as a SMILES string. Hit rate of the full screen: of about 360,000 compounds, about 8,200 (2.3%) were called active. The sample holds actives, similar compounds and a random draw of the others, so the mix is not that of the screen. Rule as the data show it: active = inhibition above about 27%; inactive = the rest.

For this experiment, the target named is Fructose-bisphosphate aldolase (Mycobacterium tuberculosis (strain ATCC 25618 / H37Rv)) (UniProt P9WQA3). As to the kind of experiment: M. tuberculosis aldolase activity blockers – biochemical, fluorescence, strain H37Rv, primary screen (AID 588726).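 Also: 0% = vehicle and 100% = reference inhibitor.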 As to conditions: purified M. tuberculosis FBA, fluorescence read-out, at 1 µM, active compounds read high.
Sequence of Fructose-bisphosphate aldolase (Mycobacterium tuberculosis (strain ATCC 25618 / H37Rv)) (P9WQA3 whole entry, looked up): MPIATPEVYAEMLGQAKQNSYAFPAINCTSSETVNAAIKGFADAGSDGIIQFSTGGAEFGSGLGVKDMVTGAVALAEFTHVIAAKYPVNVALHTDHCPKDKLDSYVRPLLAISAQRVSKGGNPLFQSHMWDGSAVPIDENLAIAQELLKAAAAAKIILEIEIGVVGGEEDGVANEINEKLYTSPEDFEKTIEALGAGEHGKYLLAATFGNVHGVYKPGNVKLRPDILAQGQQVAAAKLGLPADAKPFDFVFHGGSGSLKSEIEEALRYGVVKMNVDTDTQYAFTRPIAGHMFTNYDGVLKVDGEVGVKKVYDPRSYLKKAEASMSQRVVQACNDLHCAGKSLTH
On to `Cn1cnnc1Sc1ccc(CN2CCN(C3CCCC3)C(CCO)C2)o1` (stereo not drawn), for which the inhibition is -0.65% (inactive).
Then `COc1cccc(N(CC(=O)NC2CCCC2)C(=O)Cn2nnc(-c3ccc(C)o3)n2)c1`, with 2.95% (inactive); and `CN(C)c1ccc(/C=N/NC(=O)C(O)c2ccc(Br)cc2)cc1` (stereo not drawn), with 39.7% (active); and `CC(C)[C@@H](C(=O)O)N(Cc1cccc(CN([C@H](C(=O)O)C(C)C)S(C)(=O)=O)c1)S(C)(=O)=O`, with 5.75% (inactive).
Then `CC(C)NC(=O)Nc1cccc2c1O[C@H](CN(C)S(=O)(=O)c1cccs1)[C@@H](C)CN([C@H](C)CO)C2=O`, with 4.46% (inactive); and `CN(C(=O)C1CCOC1)c1nnc(-c2cccnc2)s1` (stereo not drawn), with -7.08% (inactive); and `COCc1c(C(=O)OCC(=O)Nc2ccc(OC(F)F)cc2)oc2ccccc12`, with 1.74% (inactive).
Next, `Cc1cc2cc3n(c2nn1)N=C(Cl)CC3`: 83.2% (active).
Consider `O=C(Cc1ccccc1[N+](=O)[O-])N1CCN(Cc2ccc3c(c2)OCO3)CC1`, for which the inhibition was 0.16% (inactive).
Next, `O=C(NCc1cccs1)c1cc(-c2ccccn2)nc2ccc(Br)cc12`: 1.48% (inactive).
Then `Cc1noc(C)c1C(=O)NCCc1ccc(S(N)(=O)=O)cc1`, with 0.56% (inactive).
Regarding `O=C(O)C(=Cc1ccccc1[N+](=O)[O-])c1ccccc1`, the inhibition was 3.82% (inactive).
Next, `CCOC(=O)c1cnn(Cc2ccccc2Cl)c1N`: -1.37% (inactive); `CN1C(=O)c2ccc(C(=O)Nc3ccc(Br)cn3)cc2C1=O`: -2.34% (inactive).
Next, `O=C(Nc1ccc([N+](=O)[O-])cc1)C1(c2ccccc2)CCOCC1`: -1.46% (inactive); `CCN(CC)CCC(c1ccc2c(c1)OCO2)c1c(OC)cc(OC)c2c(-c3ccccc3)cc(=O)oc12` (stereo not drawn): 4.6% (inactive).
Next, `COc1ccc(/C=C/C(=O)OCC(=O)Nc2cccc(Oc3ccccc3)c2)c(OC)c1`: -1.32% (inactive).
Regarding `COc1ccc(C(=O)Cn2nnc(-c3ccc(N4CCOCC4)cc3)n2)cc1OC`, the inhibition is -1.43% (inactive).
Next, `O=C(CCc1ccccc1)Nc1cccc(-c2nnc(-c3ccco3)o2)c1`: 26.9% (active).
Next, `CCCc1c(C)nc2scc(-c3ccc(Cl)cc3)n2c1=O`: 0.91% (inactive); `COc1ccc2c(c1)N(C)/C(=C1/SC(=S)N(NC(C)=O)C1=O)S2`: -4.56% (inactive); `CCOc1ccc(OCC)c(NC(=O)C(NS(=O)(=O)c2ccc3c(c2)oc(=O)n3C)C(C)C)c1` (stereo not drawn): 0.18% (inactive).
Then `COc1ccc(OC)c(-c2c(=O)n(OCc3ccccc3Br)c3ccccc3[n+]2[O-])c1`, with -1.19% (inactive).
For `CC/C(=N\NC(=O)c1c(C)nc2ccccn12)c1ccc(Cl)cc1`, the inhibition was 1.77% (inactive).
Next, `CCN1CCc2c(C#N)c(NCc3ccccc3)nc(NCCO)c2C1`: 33.9% (active); `Cc1ccccc1N1CC(c2nc3ccccc3[nH]2)CC1=O` (stereo not drawn): 0.05% (inactive).
Regarding `CCCSc1nc2c(c(=O)n(C)c(=O)n2C)n1Cc1ccc(C)cc1`, the inhibition was 1.01% (inactive).
Next, `O=C(Cn1nnc(-c2ccc3c(c2)OCO3)n1)NCc1ccco1`: 1.83% (inactive); `O=C(Nc1ccccc1C(=O)O)c1ccc(N2C(=O)C3CC=CCC3C2=O)cc1` (stereo not drawn): -1.48% (inactive).
Next, `CCN(C(=O)COC(=O)c1c(C)nn(-c2ccccc2)c1Cl)c1c(N)n(Cc2ccccc2)c(=O)[nH]c1=O`: -2.12% (inactive).
Then `Cc1ccc(S(=O)(=O)N2C[C@@H](C)[C@]3(C2)[C@H](O)[C@H](OC(=O)NCc2ccccc2)C[C@H]2C(=O)N(c4ccccc4)C(=O)[C@H]23)cc1`, with 67.2% (active); and `COc1ccc(C(F)(F)F)cc1N/C=C\c1nnnn1-c1ccc(C)cc1`, with 1.79% (inactive); and `CN(C)/C(CN1CCCCC1)=C1\N=C(c2ccccc2)OC1=O`, with -2.21% (inactive).
In the case of `N/C(=N\OC(=O)CCn1cccc(C(F)(F)F)c1=O)c1ccc(OC(F)(F)F)cc1`, the inhibition was 1.82% (inactive).
Next, `CCOC(=O)c1cc2cc(C)ccc2[nH]1`: 31.8% (active); `O=C(CN1C(=O)c2cccc3cccc1c23)Nc1ccccc1`: 1.33% (inactive).
Next, `CCN(c1ccccc1)S(=O)(=O)c1ccc(NC(=O)C(C)(C)C)cc1`: 0.11% (inactive); `COC(=O)C1=C(C)N(Cc2ccccc2)C(=NCCCOC(C)C)N[C@H]1c1ccccc1`: -0.81% (inactive); `Cc1ccc(-c2nc3ccccc3[nH]2)cc1N`: 176% (active).
On to `O=C(Nc1c(-c2ccccc2)nc2c(Br)cc(Br)cn12)c1ccco1`, for which the inhibition was 1.02% (inactive).
Next, `CC(C(=O)N1CCN(c2ccccc2F)CC1)c1ccc([N+](=O)[O-])cc1` (stereo not drawn): -0.87% (inactive); `CCCCCC(=O)Nc1ccc(-c2cn3cccnc3n2)cc1`: 131% (active).
Consider `O=C(c1cc(-c2ccco2)nc2ccccc12)N(Cc1nnc(-c2ccc(Cl)cc2)o1)C1CC1`, for which the inhibition was 46.8% (active).
For `CCCCN(CCCC)CCC(O)c1cc2c(Cl)cc(Cl)cc2c2cc(C(F)(F)F)ccc12` (stereo not drawn), the inhibition is -0.59% (inactive).
With `COc1cc(C(F)(F)F)nc2c(Br)c(C(C)(C)C)nn12`, the inhibition is 36.7% (active).
Consider `CCCCn1c(N)c(N(CCOC)C(=O)CSCC(=O)Nc2cccc(C)c2)c(=O)[nH]c1=O`, for which the inhibition was -1.91% (inactive).
Then `CCOC(=O)c1cnc2sccn2c1=O`, with 20.1% (inactive); and `O=C(NCc1cccc(Cl)c1)C1CCC(=O)N(C2CC2)C1` (stereo not drawn), with 1.48% (inactive).
Then `O=C(COc1ccc2c(c1)CCC2)N1CCN(c2ccc(F)cc2)CC1`, with -1.29% (inactive).
Take `CNC(=O)c1ccc(CN(C)C(=O)c2cc(C3CC3)nc3c2cnn3C(C)C)cc1`: the inhibition was -0.03% (inactive).
`CC(C)C(NS(=O)(=O)c1cccs1)C(=O)Nc1nc(C(C)(C)C)cs1` (stereo not drawn): the inhibition was 2.98% (inactive).
Then `Cc1cccc(C)c1N1C(=O)CN(Cc2ccccc2)C1=S`, with 3.51% (inactive); and `O=C1CC2(CCCC2)Oc2ccc(Cl)cc21`, with 2.17% (inactive); and `Cc1nn(C)c(C)c1S(=O)(=O)N1CCc2ccccc21`, with 6.1% (inactive).
Then `CCOC(=O)c1[nH]c2ccc(OC)cc2c1NC(=O)CCN1CCN(Cc2ccccc2)CC1`, with 49.8% (active); and `C[C@@H]1CN([C@@H](C)CO)C(=O)c2c(c3ccccc3n2C)-c2ccccc2CO[C@H]1CN(C)C(=O)C1CC1`, with 2.36% (inactive); and `CCCC1NC(=S)NC(C)=C1C(C)=O` (stereo not drawn), with 2.16% (inactive).
In the case of `COc1cccc(NC(=O)C2(C)CCN2Cc2ccccc2Cl)c1` (stereo not drawn), the inhibition is 3.88% (inactive).
For `O=[N+]([O-])c1ccc2nc(-c3ccccn3)[nH]c2c1`, the inhibition was -3.65% (inactive).
Then `O=C(NCCCN1CCCC1=O)c1ccc(S(=O)(=O)Nc2ccccc2)cc1`, with -1.21% (inactive).
Next, `COc1ccc(S(=O)(=O)N2CCN(c3cnccn3)CC2)cc1`: 2.14% (inactive); `CCCNC(=O)N1CCC(c2ccc3c(c2)OCO3)CC1`: 0.5% (inactive); `Cc1nc(SCC(=O)N2CCc3ccccc3C2)c2c(C)c(C)sc2n1`: 0.74% (inactive).
Next, `O=C(CNC(=O)[C@@H]1Cc2ccccc2CN1)NC1CCCCC1`: 0.53% (inactive); `COc1ccc(-c2cc(C(=O)N(C)Cc3ccccc3)c3ccccc3n2)cc1`: 69.9% (active).
Turning to `CCCC(C)n1[nH]c(=O)c2c(C)cc(C)nc21` (stereo not drawn), the inhibition is 4.12% (inactive).
Consider `O=C(NCCN1CCOCC1)c1c(F)c(F)c(F)c(F)c1F`, for which the inhibition was -2.22% (inactive).
Consider `CN1CCc2c(sc3c2c(NCc2ccco2)nc2nnnn23)C1`, for which the inhibition was 37.5% (active).
Then `CSc1cccc(NC(=O)C2CCCN2S(=O)(=O)c2ccc3c(c2)CCC(=O)N3)c1` (stereo not drawn), with 1.45% (inactive); and `OCC[C@H]1C[C@@H](O)[C@H](O)[C@]2(OCCCc3ccccc32)O1`, with 2.25% (inactive).
Next, `COc1ccc2[nH]c3c(=O)n(Cc4ccco4)cnc3c2c1`: 97.5% (active).
Next, `COCCNS(=O)(=O)c1cc(Br)ccc1OC`: 0.54% (inactive); `O=C(c1c(F)cccc1F)N1CCN(c2ncc(Br)cn2)CC1`: -0.3% (inactive); `CSc1nnc(-c2ccncc2)n1CCCN1CCCC1=O`: 0.93% (inactive).
For the molecule `CCc1cccc(C)c1NC(=O)COC(=O)Cc1ccsc1`, the inhibition is 4.93% (inactive).
Next, `O=C(O)CSc1nccn1-c1cccc(Cl)c1`: 3.31% (inactive).
Then `CCc1c(C)nc2cc(C)[nH]n2c1=O`, with 27.9% (active).
Then `FC(F)(F)c1ccccc1Cc1c(-c2ccccc2)nc2c3ccccc3ccn12`, with 5.62% (inactive); and `C/C(N)=C(/C#N)C(=O)COC(=O)c1cc(-c2ccc(C)cc2)nc2ccccc12`, with 0.39% (inactive); and `CCCNC(=S)NC1CC2CCCC(C1)N2CC(C)C` (stereo not drawn), with 0.49% (inactive).
Turning to `CCCNc1ncnc2sc(C)c(C)c12`, the inhibition is 2.22% (inactive).
Next, `COc1ccc(C2C3=C(CCCC3=O)N(CC(=O)O)C3=C2C(=O)CCC3)cc1`: 47.7% (active); `CC1CCCCN1C(=O)CCS(=O)(=O)Cc1ccccc1` (stereo not drawn): -0.22% (inactive); `Cc1c(CC(=O)NCC(=O)NCC(=O)O)c(=O)oc2cc3oc4c(c3cc12)CCCC4`: 16.6% (inactive).
Next, `CCCS(=O)(=O)Nc1c(C(=O)O)[nH]c2ccccc12`: 38.6% (active); `COc1ccc(-n2c(C)cc(C(=O)CN3C(=O)NC4(CCc5ccccc54)C3=O)c2C)cc1` (stereo not drawn): 1% (inactive).
Then `CCCCN(C)CCCNC(=O)c1cc(-c2cccs2)nc2ccccc12`, with 140% (active).
As for `CCOC(=O)c1c(C)[nH]c(C(=O)NCCN2CCOCC2)c1C`, the inhibition is 1.62% (inactive).
On to `CC1CCN(S(=O)(=O)c2ccc3c(c2)n(C)c(=O)n3C)CC1`, for which the inhibition was -1.94% (inactive).
Then `Cc1cc(C(=O)OCC(=O)c2c(N)n(C)c(=O)n(C)c2=O)c(C)o1`, with 0.07% (inactive); and `COCCNc1cc(-c2ccccc2)nc2cc(-c3cccc(F)c3)nn12`, with 50.2% (active).
Next, `Cc1cccc(C(=O)Nc2ccc3c(c2)C(=O)N(CC(C)C)C3=O)c1`: 8.31% (inactive); `O=C(NCc1cccc(Cl)c1)C1CCN(c2nnc(N3CCCC3=O)s2)CC1`: -1.53% (inactive).
